The panel holds about 79,000 compounds, 15% with a hit somewhere; the sample as a whole holds those more often. Activity calls are given as the source filed them. Rule as the data show it: active = growth inhibition above about 70%; inactive = the rest.
Experiment: NCI Yeast Anticancer Drug Screen. Data for the mlh1 strain (AID 171);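 also: 0% = growth of vehicle-treated control cultures of the same strain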
Conditions: S. cerevisiae mlh1 strain growth inhibition, hits give high values
Procedure: Growth inhibition of yeast strains with defined genetic alterations is measured as a screen for potential anti-cancer activity. Selected strains with alterations in DNA damage repair or cell cycle control were exposed to compounds and growth inhibition was measured relative to vehicle treated controls. The strain used in this assay is mlh1

| SMILES | growth inhibition (at 1.2 µM) | growth inhibition (at 3.7 µM) | growth inhibition (at 11.0 µM) | growth inhibition (at 33.0 µM) | growth inhibition (at 100.0 µM) |
| --- | --- | --- | --- | --- | --- |
| O=S(=O)(Oc1c(Cl)cc(Cl)cc1Cl)c1ccccc1 | -1% (inactive) | -2% (inactive) | -10% (inactive) | 13% (inactive) | 28% (inactive) |
| C[n+]1c(-c2ccc(NC(=O)c3ccc(C(=O)Nc4ccc(-c5cn6ccccc6[n+]5C)cc4)cc3)cc2)cn2ccccc21 | 2% (inactive) | 1% (inactive) | 23% (inactive) | 89% (active) | 94% (active) |
| COc1ccc2cc(CN3CCC(C4CCN(Cc5ccc6cc(OC)ccc6c5)CC4)CC3)ccc2c1 | -12% (inactive) | -15% (inactive) | -17% (inactive) | -26% (inactive) | 97% (active) |
| NCC(O)CSCc1ccc(Cl)cc1 (stereo not given) | -5% (inactive) | -4% (inactive) | -4% (inactive) | -1% (inactive) | 22% (inactive) |
| Cc1cnccc1N=Nc1ccc(N(C)C)cc1 | -1% (inactive) | 1% (inactive) | 0% (inactive) | 24% (inactive) | 31% (inactive) |
| CCOC(=O)/C=C1\CCCn2c1ncc(C(=O)OCC)c2=O | 2% (inactive) | 3% (inactive) | 8% (inactive) | 15% (inactive) | 38% (inactive) |
| CCOc1ccccc1N1C(=O)CC(Sc2ccccc2N)C1=O (stereo not given) | -10% (inactive) | -18% (inactive) | -33% (inactive) | -18% (inactive) | -24% (inactive) |
| CN(C)CCn1c2ccccc2c2nc3cc4ccccc4cc3nc21 | 2% (inactive) | 9% (inactive) | 33% (inactive) | 80% (active) | 98% (active) |

Reference: PubChem BioAssay (NCI)
